In PubChem BioAssay AID1159580 (chemical genetic matrix, 2015):
Values joined by “and” are separate entries in the source; they are usually repeats but may differ in a detail not shown here. Equal values may be shown once. In all, about 5,500 compounds went through this assay and about 2,000 (36%) were called active. Roughly 18% stayed inconclusive and do not appear here. Rule as the data show it: active = normalized growth mostly below about 0.91 (no sharp cut-off); inconclusive = no clear call, values can overlap the other calls; inactive = mostly above about 0.92. The list shows a part of the results.

Assay: chemical genetic growth profiling, strain panel (AID 1159580);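 also: tested at 20 µM; growth read once vehicle control cultures reached saturation at 30 °C; 1 = growth at the plate median or of vehicle wells; lower values mean less growth of the strain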
Settings: S. cerevisiae deletion strains, growth OD

Measured: normalized growth

OC(CCN1CCCCC1)(c1ccccc1)c1ccccc1
inactive: locus YAL021C, strain ccr4, stronger effect = lower value 1.01 | locus YAL026C, strain drs2, stronger effect = lower value 0.985 | locus YAL030W, strain snc1, stronger effect = lower value 0.99 | locus YBL061C, strain skt5, stronger effect = lower value 0.986 | locus YBR009C, strain hhf1, stronger effect = lower value 0.939 | locus YBR021W, strain FUR4, stronger effect = lower value 1.02 | locus YBR023C, strain chs3, stronger effect = lower value 0.99 | locus YBR171W, strain sec66, stronger effect = lower value 0.987 | locus YBR229C, strain ROT2, stronger effect = lower value 1 | locus YBR231C, strain swc5, stronger effect = lower value 1.01 | locus YBR279W, strain paf1, stronger effect = lower value 0.995 | locus YCL011C, strain gbp2, stronger effect = lower value 0.969 | locus YCL016C, strain dcc1, stronger effect = lower value 0.975 | locus YCL029C, strain bik1, stronger effect = lower value 1.01 | locus YCL061C, strain MRC1, stronger effect = lower value 1 | locus YCL069W, strain vba3, stronger effect = lower value 0.977 | locus YCR088W, strain abp1, stronger effect = lower value 0.983 | locus YDL005C, strain med2, stronger effect = lower value 1.01 | locus YDL035C, strain GPR1, stronger effect = lower value 1.04 | locus YDL040C, strain nat1, stronger effect = lower value 0.992 | locus YDL074C, strain BRE1, stronger effect = lower value 1.03 | locus YDL101C, strain DUN1, stronger effect = lower value 1.01 | locus YDL134C, strain PPH21, stronger effect = lower value 1.03 | locus YDL185W, strain tfp1, stronger effect = lower value 1.01 | locus YDL192W, strain arf1, stronger effect = lower value 1.02 | locus YDR001C, strain nth1, stronger effect = lower value 0.989 | locus YDR069C, strain doa4, stronger effect = lower value 0.997 | locus YDR101C, strain arx1, stronger effect = lower value 0.993 | locus YDR137W, strain rgp1, stronger effect = lower value 1.01 | locus YDR159W, strain sac3, stronger effect = lower value 1.01 | locus YDR162C, strain NBP2, stronger effect = lower value 1.01 | locus YDR195W, strain ref2 1.02 | locus YDR297W, strain sur2, stronger effect = lower value 0.984 | locus YDR318W, strain mcm21, stronger effect = lower value 1.01 | locus YDR334W, strain swr1, stronger effect = lower value 0.99 | locus YDR335W, strain msn5, stronger effect = lower value 0.986 | locus YDR388W, stronger effect = lower value 1.01 | locus YDR392W, strain spt3, stronger effect = lower value 0.886 | locus YDR502C, strain sam2, stronger effect = lower value 1 | locus YEL003W, strain gim4, stronger effect = lower value 0.98 | locus YEL037C, strain rad23, stronger effect = lower value 0.985 | locus YEL061C, strain CIN8 (second series), stronger effect = lower value 0.977 | locus YEL061C, strain CIN8, stronger effect = lower value 1.01 | locus YER015W, strain faa2, stronger effect = lower value 0.994 | locus YER016W, strain bim1, stronger effect = lower value 0.997 | locus YER110C, stronger effect = lower value 1.01 | locus YER111C, strain swi4, stronger effect = lower value 0.983 | locus YER155C, strain BEM2 (second series), stronger effect = lower value 0.995 | locus YER155C, strain BEM2, stronger effect = lower value 1 | locus YER167W, strain BCK2, stronger effect = lower value 1.01 | locus YFR010W, strain ubp6, stronger effect = lower value 0.987 | locus YGL078C, strain dbp3, stronger effect = lower value 1 | locus YGL086W, strain mad1, stronger effect = lower value 1 | locus YGL167C, strain pmr1, stronger effect = lower value 0.984 | locus YGL173C, strain kem1, stronger effect = lower value 0.986 | locus YGL227W, strain vid30, stronger effect = lower value 0.989 | locus YGL240W, strain doc1, stronger effect = lower value 1.02 | locus YGL248W, strain PDE1, stronger effect = lower value 1.01 | locus YGL253W, strain hxk2, stronger effect = lower value 1.02 | locus YGR078C, strain PAC10, stronger effect = lower value 1.01 | locus YGR135W, strain pre9, stronger effect = lower value 1.01 | locus YGR252W, strain gcn5, stronger effect = lower value 1.01 | locus YHR013C, strain ard1, stronger effect = lower value 1.01 | locus YHR027C, strain rpn1, stronger effect = lower value 0.99 | locus YHR030C, strain SLT2, stronger effect = lower value 1.01 and 1.03 | locus YHR079C, strain IRE1 (second series), stronger effect = lower value 1.01 | locus YHR079C, strain IRE1, stronger effect = lower value 1.03 | locus YHR094C, strain hxt1, stronger effect = lower value 1.01 | locus YHR129C, strain ARP1, stronger effect = lower value 1 | locus YHR142W, strain chs7, stronger effect = lower value 0.946 | locus YHR200W, strain rpn10, stronger effect = lower value 1.01 | locus YIL066C, strain RNR3, stronger effect = lower value 1.01 | locus YIL073C, strain SPO22, stronger effect = lower value 1.09 | locus YIL125W, strain kgd1, stronger effect = lower value 1.01 | locus YIR030C, strain dcg1, stronger effect = lower value 1.01 | locus YJL092W, strain hpr5, stronger effect = lower value 0.988 | locus YJL095W, strain BCK1 (second series), stronger effect = lower value 0.982 | locus YJL095W, strain BCK1, stronger effect = lower value 0.996 and 1.05 | locus YJL115W, strain asf1, stronger effect = lower value 0.982 | locus YJL129C, strain trk1, stronger effect = lower value 0.987 | locus YJL134W, strain LCB3, stronger effect = lower value 1 | locus YJL154C, strain vps35, stronger effect = lower value 0.984 | locus YJL164C, strain tpk1, stronger effect = lower value 0.967 | locus YJL166W, strain qcr8, stronger effect = lower value 1 | locus YJL168C, strain set2, stronger effect = lower value 1.01 | locus YJL187C, strain SWE1 (second series), stronger effect = lower value 1.01 | locus YJL187C, strain SWE1, stronger effect = lower value 0.996 | locus YJR043C, strain POL32, stronger effect = lower value 1.04 | locus YJR066W, strain TOR1, stronger effect = lower value 0.938
